Assay outcomes from PubChem.
Shiga toxin inh: A qHTS for Small Molecule Inhibitors of Shiga Toxin; 290,000 compounds, 9.2% hits; AID 2315, 2010; inhibition, % at 38.7 µM; Vero cells, Shiga toxin protein synthesis inhibition reporter; in the data active = inhibition mostly above about 28%, no sharp cut-off; inactive = mostly below about 43%; note: 0% is about no effect
RE007 growth inh: qHTS Assay for Inhibitors of the HIV-1 protein Vpr; S. pombe RE007 Vpr strain, BacTiter-Glo ATP luminescence, 24 h; Potency, µM (top dose mostly 92.2 µM), inactives show at the highest dose activity change, negative = less growth, most hits filed as inhibitors; 360,000 compounds, 0.21% hits; active = well fitted falling curve with a large enough effect; inconclusive = small, poorly fitted or top-dose-only effect; inactive = no such curve, though single readings can be large or run the other way; note: potency is the fitted concentration of half-maximal effect; % is set by controls: 0 for no effect and ±100 for the full control effect; nearly all actives have a fitted effect of over 50% in size
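Fission yeast strain RE007, carrying one chromosomally integrated HIV-1 vpr copy, was seeded at OD 0.01 in PMG+AL medium with 23 nL pinned compound. After 24 h at 30 °C and 99% humidity, viability was read by BacTiter-Glo luminescence.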
Giardia FBPA inh: qHTS Assay for Inhibitors of Fructose-1,6-bisphosphate Aldolase from Giardia Lamblia; purified Giardia FBPA; A8B2U2; Potency, µM (series often up to 59.6 µM), without a hit: top-dose activity, negative = inhibition, hits mostly inhibitors; 290,000 compounds, 0.71% hits; note: potency is the fitted concentration of half-maximal effect; % is set by controls: 0 for no effect and ±100 for the full control effect; nearly all actives have a fitted effect of over 55% in size
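Giardia FBPA (40 nM reagent) was preincubated 10 min at RT with compound (up to 57.5 uM final), then substrate plus GAPDH/TPI/NAD/arsenate coupling system with diaphorase/resazurin was added; resorufin fluorescence (525/598 nm) was read after 20 min.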
Cycloheximide cs: Cycloheximide Counterscreen for Small Molecule Inhibitors of Shiga Toxin. cell reporter, cycloheximide protein synthesis inhibition counterscreen. max response, %. 300,000 compounds, 12% hits. AID 2314, 2010; in the data active = max response mostly above about 13%, no sharp cut-off; inactive = mostly below about 14%; note: read at 38.3 µM for the half of the compounds with a filed dose; 0% is about no effect
TbPYK inhibitor: qHTS of Trypanosoma Brucei Inhibitors. pyruvate kinase (Trypanosoma brucei), Q57TT1. TbPYK enzyme, Kinase-Glo Plus ATP luminescence, 45 min. Potency, µM (doses to about 76.8 µM), for inactives: at the highest dose activity, negative = inhibition, usual class: inhibitors. 410,000 compounds, 0.12% hits; note: potency is the fitted concentration of half-maximal effect; % is set by controls: 0 for no effect and ±100 for the full control effect; nearly all actives have a fitted effect of over 50% in size
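Luminescent Kinase-Glo Plus end-point after 45 min room-temperature reaction of T. brucei pyruvate kinase started with 130 uM ADP (final). Buffer TEA 50 mM pH 7.2 with KCl, MgCl2, BSA, Tween-20; titration-based qHTS with fitted concentration-effect curves.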
LmPK inhibitor: qHTS Assay for Inhibitors of Leishmania Mexicana Pyruvate Kinase (LmPK) | purified LmPK, Kinase-Glo ATP luminescence, 1 h | AID 1721, 2009 | Potency, µM (titrated, usually from 57.5 µM), without a hit: at the top dose activity change, negative = inhibition, hits mostly inhibitors | 290,000 compounds, 0.37% hits | Q27686; note: potency is the fitted concentration of half-maximal effect; % is set by controls: 0 for no effect and ±100 for the full control effect
Target sequence (Q27686 whole entry, looked up): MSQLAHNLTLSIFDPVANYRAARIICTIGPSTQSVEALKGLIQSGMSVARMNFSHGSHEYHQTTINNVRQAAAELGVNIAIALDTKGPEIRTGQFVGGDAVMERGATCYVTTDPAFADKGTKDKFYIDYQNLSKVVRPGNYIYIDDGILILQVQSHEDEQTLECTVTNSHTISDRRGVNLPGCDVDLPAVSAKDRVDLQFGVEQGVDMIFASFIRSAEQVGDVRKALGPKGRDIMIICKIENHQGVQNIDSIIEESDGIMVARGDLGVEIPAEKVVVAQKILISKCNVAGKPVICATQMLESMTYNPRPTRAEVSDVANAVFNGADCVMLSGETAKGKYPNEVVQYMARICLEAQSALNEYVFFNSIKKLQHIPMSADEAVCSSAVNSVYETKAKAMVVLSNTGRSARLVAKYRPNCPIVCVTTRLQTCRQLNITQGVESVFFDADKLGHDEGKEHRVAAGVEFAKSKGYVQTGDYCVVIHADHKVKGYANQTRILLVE
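Kinase-Glo luminescence read after 1 h RT reaction of 0.1 nM LmPK with 0.5 mM PEP and 0.1 mM ADP. Activity scaled between uninhibited and enzyme-free controls.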
Numbers without * were called inactive; [ ] = dose if it differs, or a comment. This is one part of a sample in which hits are shown more often than they occur. Unless noted, calls come from the whole dose curve; as a rule, active = well fitted curve in the direction sought with a large enough effect; inconclusive = small, poorly fitted or top-dose-only effect, or another doubt; inactive = no such curve, though single readings can be large; an effect the other way counts as inactive or inconclusive.

What do the screens show for `COC(c1ccccc1)c1nnc(CCC(=O)NCCC(C)C)o1` (stereo not drawn)?
Shiga toxin inh: -3; RE007 growth inh: -13%; Giardia FBPA inh: 2%; Cycloheximide cs: -1; TbPYK inhibitor: -3%; LmPK inhibitor: -9%

What do the screens show for `CCOC(=O)NC1(Nc2ccc(Cl)cn2)Oc2ccccc2O1`?
Shiga toxin inh: 34; Giardia FBPA inh: inconclusive; Cycloheximide cs: 8.1*; LmPK inhibitor: 0%

What do the screens show for `CCOc1ccc(NC(=O)CSC2=Nc3ccccc3C3=NC(Cc4ccccc4)C(=O)N23)cc1` (stereo not drawn)?
TbPYK inhibitor: -2%

What do the screens show for `CC1CCc2nc(NC(=O)CSc3nc4ccccc4o3)sc2C1` (stereo not drawn)?
Shiga toxin inh: 85*; RE007 growth inh: 1%; Giardia FBPA inh: 0%; Cycloheximide cs: 52*; TbPYK inhibitor: 1%; LmPK inhibitor: 9%

How did CCOc1cc(/C=N\Nc2nc(Nc3ccccc3)nc(N3CCOCC3)n2)ccc1OC(=O)c1ccco1 do in these assays?
Shiga toxin inh: 9; Giardia FBPA inh: 4%; Cycloheximide cs: 20*; TbPYK inhibitor: -1%; LmPK inhibitor: 3%

How did COc1ccc(Cl)cc1NC(=S)NNC(=O)c1cccs1 do in these assays?
Shiga toxin inh: 43*; RE007 growth inh: 17%; Giardia FBPA inh: 5%; Cycloheximide cs: 23*; TbPYK inhibitor: -13%; LmPK inhibitor: 0%

How did c1ccc(-c2nc(CSc3nnc(-c4cccs4)o3)cs2)cc1 do in these assays?
Shiga toxin inh: -7; RE007 growth inh: 30%; Giardia FBPA inh: -7%; Cycloheximide cs: -1; TbPYK inhibitor: 0%; LmPK inhibitor: -6%

Results for Cc1ccc(SCCC(=O)N2CCC(C(N)=O)CC2)cc1 ?
Shiga toxin inh: -6; RE007 growth inh: 0%; Giardia FBPA inh: 4%; Cycloheximide cs: 14*; TbPYK inhibitor: 1%; LmPK inhibitor: -5%

Results for CC(=NNC(=O)c1ccncc1)c1ccccc1Cl ?
RE007 growth inh: -1%; TbPYK inhibitor: 5%

How did Cn1c(NC(=O)/C=C/c2c(F)cccc2Cl)cc(=O)n(C)c1=O do in these assays?
Shiga toxin inh: 29; RE007 growth inh: 2%; Giardia FBPA inh: 2%; Cycloheximide cs: 1; TbPYK inhibitor: 2%; LmPK inhibitor: -2%

What do the screens show for `COc1ccc(OC2CCN(S(=O)(=O)c3cccc(F)c3)CC2)cc1`?
Shiga toxin inh: 81*; RE007 growth inh: -7%; Giardia FBPA inh: -2%; Cycloheximide cs: 36*; TbPYK inhibitor: -8%; LmPK inhibitor: 3%

How did Cn1c(Cc2ccccc2)nnc1SCc1cc(=O)n2ccsc2n1 do in these assays?
Shiga toxin inh: 19; RE007 growth inh: -16%; Giardia FBPA inh: 2%; Cycloheximide cs: 7; TbPYK inhibitor: 1%; LmPK inhibitor: -9%

Results for COc1ccccc1C/C(N)=N/OC(=O)COc1cccc(C)c1C ?
Shiga toxin inh: 2; RE007 growth inh: -24%; Giardia FBPA inh: -2%; Cycloheximide cs: 15; TbPYK inhibitor: -2%; LmPK inhibitor: 0%

Results for COc1cccc(C(=O)O/N=C(\N)c2ccncc2)c1OC ?
Shiga toxin inh: 27*; RE007 growth inh: -12%; Giardia FBPA inh: 1%; Cycloheximide cs: 35*; TbPYK inhibitor: 4%; LmPK inhibitor: -11%

What do the screens show for `c1ccc2c(c1)CCN(c1nc3cc4c(cc3s1)OCCO4)C2`?
Shiga toxin inh: 15; RE007 growth inh: inconclusive; Giardia FBPA inh: inconclusive; Cycloheximide cs: 34*; TbPYK inhibitor: -30%; LmPK inhibitor: 22µM*

Results for CC1=C(/C=C/C(C)=N\NC(=O)c2ccncc2)C(C)(C)CCC1 ?
Shiga toxin inh: -11; RE007 growth inh: 8%; Giardia FBPA inh: -15%; Cycloheximide cs: 13*; TbPYK inhibitor: -3%; LmPK inhibitor: -5%

What do the screens show for `CC(=O)c1sc(NC(=O)C=C(C)C)nc1C`?
Shiga toxin inh: 66*; RE007 growth inh: -5%; Giardia FBPA inh: -5%; Cycloheximide cs: 44*; TbPYK inhibitor: -3%; LmPK inhibitor: inconclusive

What do the screens show for `O=C(NCCc1ccc(Cl)cc1)C1COc2ccccc2C1` (stereo not drawn)?
TbPYK inhibitor: -2%

How did CC1(c2ccccc2)CC(C)(C)n2c(O)c(C3=NC(=S)NC3=O)c3cccc1c32 (stereo not drawn) do in these assays?
Shiga toxin inh: -5; RE007 growth inh: -13%; Giardia FBPA inh: 3%; Cycloheximide cs: -4; TbPYK inhibitor: 1%; LmPK inhibitor: -2%

What do the screens show for `COc1cccc(OCc2cc(C(=O)N(Cc3nccn3C)C(C)C)no2)c1`?
Shiga toxin inh: -2; RE007 growth inh: 5%; Cycloheximide cs: 11; TbPYK inhibitor: 0%; LmPK inhibitor: -7%

How did Oc1ccc(-c2c(-c3ccsc3)sc3ccccc23)cc1 do in these assays?
Shiga toxin inh: -8; RE007 growth inh: inconclusive; Giardia FBPA inh: 5%; Cycloheximide cs: 2; TbPYK inhibitor: -3%; LmPK inhibitor: 5%

What do the screens show for `COc1ccc(CCN2C(=O)c3oc4ccc(F)cc4c(=O)c3C2c2ccc(C(C)(C)C)cc2)cc1` (stereo not drawn)?
TbPYK inhibitor: 1%

How did COc1ccc(OCc2cc(C(=O)N3CCOCC3)no2)c(Cl)c1 do in these assays?
Shiga toxin inh: 91*; RE007 growth inh: 12%; Giardia FBPA inh: 3%; Cycloheximide cs: 43*; TbPYK inhibitor: 2%; LmPK inhibitor: 0%

Results for O=C(Nc1ccc2c(c1)OCCO2)c1ccc(Cl)cc1 ?
Shiga toxin inh: 42; RE007 growth inh: 4%; Giardia FBPA inh: -8%; Cycloheximide cs: 28*; TbPYK inhibitor: -7%; LmPK inhibitor: -4%

Results for O=c1c2nc(Br)n([C@@H]3O[C@@H]4CO[P@@](O)(=S)O[C@H]4[C@H]3O)c2nc2[nH]c(-c3ccccc3)cn12 ?
Shiga toxin inh: -10; Giardia FBPA inh: -23%; Cycloheximide cs: 2

What do the screens show for `N#Cc1nc(-c2ccccc2Cl)oc1N1CCOCC1`?
Shiga toxin inh: 18; RE007 growth inh: inconclusive; Giardia FBPA inh: 7%; Cycloheximide cs: 17*; TbPYK inhibitor: 2%; LmPK inhibitor: 2%

What do the screens show for `Nc1ccc(-c2nc3ccccc3[nH]2)cc1`?
Shiga toxin inh: 102*; RE007 growth inh: -9%; Giardia FBPA inh: -3%; Cycloheximide cs: 33*; TbPYK inhibitor: -8%; LmPK inhibitor: inconclusive

How did Cc1ccccc1CNC(=O)Cc1ccccc1[N+](=O)[O-] do in these assays?
Shiga toxin inh: 62*; RE007 growth inh: -8%; Giardia FBPA inh: 3%; Cycloheximide cs: 58*; TbPYK inhibitor: -1%; LmPK inhibitor: -6%

How did O=C(NCc1ccco1)c1sc(=S)n2c1[nH]c(=O)c1ccccc12 do in these assays?
Shiga toxin inh: -20; RE007 growth inh: -15%; Giardia FBPA inh: -11%; Cycloheximide cs: 8; TbPYK inhibitor: -23%; LmPK inhibitor: inconclusive

Results for O=C(Nc1cccc(C(F)(F)F)c1)c1ccc2c(c1)nnn2C1CCCC1 ?
TbPYK inhibitor: 0%

Results for Cc1cc(SCC(=O)c2ccccc2)n2ncc(-c3ccccc3)c2n1 ?
Shiga toxin inh: 67*; RE007 growth inh: 6%; Giardia FBPA inh: 20%; Cycloheximide cs: 61*; TbPYK inhibitor: -4%; LmPK inhibitor: 0%
